Experimental data from the supplement of paper PMC5662767.
Where a name gives a salt, the structure may show the parent alone.

Tested on: Drosophila S2 cl14 SmoIP sensor cells
Assay: normalized SmoIP GFP fluorescence (untreated unstimulated = 0%, untreated Hh-stimulated = 100%); higher = more Smo activation sensor fluorescence
Details: compound concentration: 2 uM, 24 h
[1] = stimulation: Hh conditioned medium (+Hh)
[2] = stimulation: mock conditioned medium (-Hh)
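Also: flow cytometry read-out as median GFP intensity of gated cells, compounds added 30 min before Hh-conditioned or mock medium, mock-treated cells serving as unstimulated baseline.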

| SMILES | normalized SmoIP GFP fluorescence [1] [%] | normalized SmoIP GFP fluorescence [2] [%] |
| --- | --- | --- |
| CC(C)CCN1c2nc(Nc3cc(F)c(O)c(F)c3)ncc2N(C)C(=O)C1C (centres undefined) | 144 | 1.61 |
| CC(C)NCC(O)c1ccc(O)c(O)c1 (centres undefined) [Isoprenaline-hydrochloride] | 141 | -14.1 |
| CC(C)(C#N)c1ccc(N2C(=O)OCc3cnc4ccc(-c5cnc6ccccc6c5)cc4c32)cc1 | 148 | 28.4 |
| CC(C)n1nc(-c2cc3cc(O)ccc3[nH]2)c2c(N)ncnc21 | 117 | -12.7 |
| CC(C)c1cc(-c2n[nH]c(=O)n2-c2ccc3c(ccn3C)c2)c(O)cc1O [ganetespib-sta-9090] | 103 | -1.56 |
| CN(C)CC(c1ccc(O)cc1)C1(O)CCCCC1 (centres undefined) [desvenlafaxine] | 105 | -0.889 |
| O=S(=O)(c1ccccc1)N(CC(F)(F)F)c1ccc(C(O)(C(F)(F)F)C(F)(F)F)cc1 | 104 | -1.85 |
| COc1ccccc1OCCNCC(O)COc1cccc2[nH]c3ccccc3c12 (centres undefined) [carvedilol] | 118 | -7.78 |
| CC(C)C[C@H](NC(=O)[C@H](CCc1ccccc1)NC(=O)CN1CCOCC1)C(=O)N[C@@H](Cc1ccccc1)C(=O)N[C@@H](CC(C)C)C(=O)[C@@]1(C)CO1 [carfilzomib-pr-171] | 80.7 | 5.7 |
| NC(=O)c1ccc(N(C(N)=O)c2c(F)cccc2F)nc1-c1ccc(F)cc1F | 103 | -3.5 |
| CC(C)NC[C@@H](C(=O)N1CCN(c2ncnc3c2[C@H](C)C[C@H]3O)CC1)c1ccc(Cl)cc1 | 103 | -1.12 |
| CCC(=O)Nc1cccc(Oc2nc(Nc3ccc(N4CCN(C)CC4)cc3OC)ncc2Cl)c1 | 73.7 | -6.51 |
| Fc1ccc([C@@H]2CCNC[C@H]2COc2ccc3c(c2)OCO3)cc1 [paroxetine-hcl] | 103 | 0.588 |
| O=C(NCc1ccc(Oc2ccccc2)cc1)c1nc(-c2cc(Br)c(O)c(Br)c2)no1 [iowh032] | 117 | 20 |
| Cc1ccc(C(=O)c2cc(O)c(O)c([N+](=O)[O-])c2)cc1 [tolcapone] | 108 | -2.48 |
| Cc1c(OCC(F)(F)F)ccnc1C[S+]([O-])c1nc2ccccc2[nH]1 (centres undefined) [Lansoprazole] | 104 | -1.13 |
| COCCCOc1cc(C[C@@H](C[C@H](N)[C@@H](O)C[C@H](C(=O)NCC(C)(C)C(N)=O)C(C)C)C(C)C)ccc1OC [Aliskiren-hemifumarate] | 126 | -8.59 |
